Bioassay records as filed in PubChem.
Sm TGR inh = qHTS Assay for the Inhibitors of Schistosoma Mansoni Peroxiredoxins; Schistosoma mansoni thioredoxin glutathione reductase (TGR), Q962Y6; purified TGR, DTNB reduction, TNB absorbance 405 nm; Potency, µM (highest dose often 114 µM), for inactives: at the top dose activity change, negative = inhibition, actives largely listed as inhibitors; 360,000 tested, 3% active; AID 485364, 2010; also: % is scaled to controls: 0 for no effect and ±100 for the full control effect; nearly all actives have a fitted effect of over 60% in size
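TGR 20 nM + NADPH 100 uM (dispensed conc.), cpd preinc 15 min RT; start with NADPH (500 uM addition) then DTNB (15 mM addition). Kinetic TNB absorbance, 405 nm filter. Four-parameter Hill fit across titration.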
AmpC inh detg = qHTS Inhibitors of AmpC Beta-Lactamase (assay with detergent); P00811; AmpC hydrolysis of nitrocefin, absorbance 480 nm, 0.01% Triton; Potency, µM (titrated, usually from 114 µM), without a hit: top-dose activity change, negative = inhibition, actives largely listed as inhibitors; 370,000 tested, 0.041% active; AID 485294, 2010;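 also: 0% = no-compound wells and -100% = no-enzyme wells; nearly all actives have a fitted effect of over 25% in size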
Target sequence (P00811 whole entry, looked up): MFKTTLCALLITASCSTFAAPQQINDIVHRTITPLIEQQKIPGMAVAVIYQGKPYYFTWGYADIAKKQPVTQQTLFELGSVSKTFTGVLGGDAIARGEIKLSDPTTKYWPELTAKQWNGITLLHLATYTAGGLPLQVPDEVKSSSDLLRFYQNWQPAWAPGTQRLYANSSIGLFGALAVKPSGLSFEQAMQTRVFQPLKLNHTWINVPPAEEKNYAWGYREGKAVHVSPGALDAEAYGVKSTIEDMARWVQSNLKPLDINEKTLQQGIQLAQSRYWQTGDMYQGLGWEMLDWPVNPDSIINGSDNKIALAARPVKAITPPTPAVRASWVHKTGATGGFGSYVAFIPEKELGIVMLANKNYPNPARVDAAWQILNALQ
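20 mM phosphate pH 7.0 + 0.01% (detergent screen) or 0.0001% Triton X-100; 5.3 nM AmpC reagent; cpd preinc 15 min RT; nitrocefin (800 uM stock) to start; A480 q20 s × 4 min; Activity was normalised to no-enzyme and no-compound control wells.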
AmpC inh no detg = qHTS Inhibitors of AmpC Beta-Lactamase (assay without detergent); P00811; AmpC nitrocefin hydrolysis, absorbance 480 nm, 0.0001% Triton; Potency, µM (series often up to 57.1 µM), without a hit: at the top dose activity change, negative = inhibition, most hits filed as inhibitors; 330,000 tested, 0.52% active;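 also: plate controls were no compound for no effect and no enzyme for full effect; nearly all actives have a fitted effect of over 20% in size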
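20 mM phosphate pH 7.0 + 0.01% (detergent screen) or 0.0001% Triton X-100; 5.3 nM AmpC reagent; cpd preinc 15 min RT; nitrocefin (800 uM stock) to start; A480 q20 s × 4 min; Activity was normalised to no-enzyme and no-compound control wells.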
Pf growth 48h = Primary qHTS for delayed death inhibitors of the malarial parasite plastid, 48 hour incubation. P. falciparum luciferase growth in erythrocytes, 48 h. Potency, µM (doses to about 28.7 µM), without a hit: at the top dose activity change, negative = inhibition, hits mostly inhibitors. 310,000 tested, 5.9% active; also: % is scaled to controls: 0 for no effect and ±100 for the full control effect
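Compounds are pin-transferred into medium, infected erythrocytes (2% hematocrit, 0.1% parasitemia final) are added, and plates sit one parasite generation at 37 C in 5% CO2. Detection reagent is then added and luminescence measured.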
SARS PLpro yeast = qHTS of Yeast-based Assay for SARS-CoV PLP | AID 485353, 2010 | S. cerevisiae expressing SARS-CoV PLpro, growth rescue | 330,000 tested, 0.19% active | Potency, µM (doses to about 32.9 µM), inactives show at the top dose activity, positive = growth rescue, hits mostly activators; calls by dose curve; also: 0% is about no effect; nearly all actives have a fitted effect of over 55% in size
Pf growth 96h = Primary qHTS for delayed death inhibitors of the malarial parasite plastid, 96 hour incubation; AID 504834, 2011; P. falciparum luciferase reporter growth, 96 h; 320,000 tested, 6.9% active; Potency, µM (top dose mostly 28.7 µM), for inactives: at the top dose activity change, negative = inhibition, most hits filed as inhibitors; also: % is scaled to controls: 0 for no effect and ±100 for the full control effect
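Delayed-death screen, second-generation endpoint: infected erythrocytes, 2% hematocrit, 0.05% parasitemia final; 96 hours at 37 C, 5% CO2; luciferase detection reagent; luminescence decrease equals reduced growth.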
* = called active by the depositor; ? = inconclusive; / = not tested or not shown; [ ] = dose if it differs, or a comment. The list is not random: actives were taken first. Their share in the collection is about 12%. Unless noted, calls follow the shape of the dose curve; as a rule, active = well fitted curve in the direction sought with a large enough effect; inconclusive = small, poorly fitted or top-dose-only effect, or another doubt; inactive = no such curve, though single readings can be large; an effect the other way counts as inactive or inconclusive. Potency is read from the fitted curve at half-maximal effect.

SMILES	Sm TGR inh	AmpC inh detg	AmpC inh no detg	Pf growth 48h	SARS PLpro yeast	Pf growth 96h
Oc1ccc(Cl)cc1CNCc1ccc(Cl)cc1	-5.0%	-12.5%	-28.7%	3.7µM*	10.0%	5.86µM*
Cc1cc(-c2ccccc2)cc(-c2ccccc2)[n+]1C	-0.6%	?	-9.4%	10.4µM*	0.8%	0.928µM*
COc1ccc(S(=O)(=O)Nc2cc(S(=O)(=O)c3ccccc3)c(O)cc2C)cc1	?	-10.3%	-34.0%	7.0%	1.2%	?
CC(=O)Nc1ccc(S(=O)(=O)NNC(=O)NC23CC4CC(CC(C4)C2)C3)cc1	-7.8%	1.6%	-7.4%	5.8%	/	92.0%
Cc1nn(C(C)(C)C)c(OC(=O)C(C)(C)C)c1Sc1ccccc1	0.9%	-0.1%	/	/	/	/
CCCCn1c(Nc2ccccc2)nc2ccccc21	7.6%	?	-13.7%	/	-5.0%	?
O=C(CC1C(=O)NCCN1Cc1ccccc1C(F)(F)F)NC1CCCCCC1 (stereo not drawn)	25.1µM*	?	55.1%	-2.2%	-21.1%	?
CN(C)c1ccc(N=Nc2ccccc2C(=O)OCC(=O)N2CCCC2)cc1	-18.6%	-1.5%	124.6%	?	-16.4%	13.1µM*
CCc1nonc1NC(=O)COc1cc(C)c(Cl)c(C)c1	-5.4%	7.8%	-34.7%	?	-6.4%	10.8%
CCCc1[nH][nH]c(=O)c1C(c1ccccc1)C(C#N)C#N (stereo not drawn)	2.51µM*	-10.0%	-29.8%	5.0%	-4.4%	15.5%
O=C(NNc1nc2ccc(Cl)cc2s1)c1cc(-c2cccs2)nc2ccccc12	-11.9%	-14.3%	?	?	-60.1%	7.38µM*
Cc1ccc(C)c(NC(=O)C(=O)NCCc2csc3nc(-c4ccccc4C)nn23)c1	3.1%	2.9%	/	/	/	/
CC(=O)Nc1nc2ccccc2n1Cc1ccccc1Cl	7.6%	0.1%	23.2%	3.29µM*	1.3%	?
CCOC(=O)c1[nH]c(C)c(C(=O)OC)c1C	17.9%	-1.3%	-5.4%	92.4%	-0.2%	101.8%
Cc1ccc(N(C(=O)CS(=O)CC(=O)Nc2ccc(F)cc2)C(C)C(=O)NC(C)(C)C)cc1 (stereo not drawn)	?	-13.8%	90.1%	-5.8%	2.2%	-8.8%
O=C(N/N=C/c1cc(Br)ccc1O)c1ccncc1	-1.4%	0.0%	-12.4%	2.62µM*	-0.6%	1.65µM*
COC(=O)C(=Cc1ccccc1[N+](=O)[O-])C(=O)OC	7.08µM*	?	-3.6%	?	-3.6%	9.28µM*
C#CCOCCOCCOCCNc1nc(N2CCN(C(=O)CCCCCCCCCCNC(=O)Cn3cc(CCCCCN)nn3)CC2)nc(N2CCN(C(=O)CCCCCCCCCCNC(=O)Cn3cc(C[C@@H](C)O)nn3)CC2)n1	-33.2%	0.3%	277.1%	0.329µM*	-1.9%	0.294µM*
CCN(Cc1ccccc1)C(=O)c1ccc(Cl)cc1[N+](=O)[O-]	-11.2%	2.3%	-1.4%	-14.7%	2.3%	?
CCCCNC(=O)CS(=O)Cc1nc(-c2cccs2)oc1C (stereo not drawn)	6.31µM*	?	-18.4%	/	3.0%	8.28µM*
O=Cc1c(NCc2ccco2)nc2ccccn2c1=O	?	-4.2%	-20.3%	41.2%	0.3%	5.0%
O=C(/C=C/c1ccc(Cl)cc1)NC(=S)Nc1ccccc1C(=O)O	?	-2.4%	-34.5%	0.7%	0.9%	7.9%
O=P(CCCCCCCCCP(=O)(c1ccccc1)c1ccccc1)(c1ccccc1)c1ccccc1	3.8%	-2.4%	61.5%	1.31µM*	-17.1%	/
O=C(CCC1CCCCC1)NC1=NCCS1	6.9%	-1.5%	-32.3%	71.2%	-77.3%	10.4µM*
COCCn1c(=NC(=O)CSC(C)=O)sc2cc(OC)ccc21	1.1%	-14.7%	1.2%	?	-8.0%	?
SMILES	Sm TGR inh	AmpC inh detg	AmpC inh no detg	Pf growth 48h	SARS PLpro yeast	Pf growth 96h
Cc1cccc(N2CCN(C(=O)c3cc4ccc5cccnc5c4[nH]3)CC2C)c1 (stereo not drawn)	-11.8%	-4.4%	/	/	/	/
COc1ccc2c(c1OC)C(=O)O[C@@H]2[C@H]1c2cc3c(cc2CCN1C)OCO3	-11.3%	-17.0%	-26.2%	?	/	-13.1%
COc1ccc(NS(=O)(=O)c2cn(C)nc2C)cc1	-8.8%	0.5%	25.0%	13.1%	-2.7%	8.6%
CCCCNc1c2c3c(cccc3n(C)c1=O)C(=O)c1ccccc1-2	7.2%	0.0%	-22.2%	?	1.3%	?
COc1ccc(OC)c(NC(=O)c2cc3cc(C)ccc3n2C)c1	-4.3%	15.5%	/	/	/	/
Cc1nnc(SCC(=O)c2ccc(Cl)cc2)s1	5.5%	2.3%	-16.3%	164.8%	-1.3%	0.0%
C[N+]1(C)[C@@H]2CC[C@H]1CC(OC(=O)C(c1ccccc1)c1ccccc1)C2 (stereo partly drawn)	3.7%	2.1%	22.6%	2.33µM*	-3.5%	3.29µM*
COC(=O)C1=C(c2ccc(-c3ccccc3)c(F)c2)C[C@@H]2CC[C@H]1N2C(=O)NCc1cccc2ccccc12	5.5%	2.3%	-4.6%	1.17µM*	3.0%	1.04µM*
COCCn1c(=NC(=O)CCS(=O)(=O)c2ccccc2)sc2cc(C)ccc21	35.5µM*	-8.1%	-14.0%	93.3%	-1.4%	?
CSc1nc(SCC(=O)NCc2ccco2)c2c3c(sc2n1)COC(C)(C)C3	-17.7%	-17.1%	-20.6%	?	-10.4%	-1.3%
O=C1c2cccc(Sc3ccccc3)c2C(=O)c2c(Sc3ccccc3)cccc21	9.0%	-14.4%	-32.8%	13.1µM*	0.5%	?
COc1ccc(-c2cn3c(n2)sc2cc(C(=O)NC4CCCc5ccccc54)ccc23)cc1 (stereo not drawn)	8.2%	5.0%	/	/	/	/
O=C(O)C(Cc1ccccc1)N1C(=O)/C(=C/c2cccs2)SC1=S (stereo not drawn)	/	5.9%	-21.4%	4.0%	-0.1%	10.4µM*
c1coc(-c2nnc(-c3ccco3)nn2)c1	3.98µM*	0.8%	-18.3%	?	-9.4%	6.57µM*
Cc1ccc(S(=O)(=O)c2cn(CC(=O)Nc3ccc4c(c3)OCO4)c3ccc(F)cc3c2=O)cc1	3.3%	-13.2%	/	/	/	/
CSc1oc(-c2ccco2)nc1S(=O)(=O)c1ccc(Br)cc1	50.1µM*	?	-24.2%	?	-4.6%	?
Cc1ccc2[nH]c(=O)c(-c3nc4ccccn4c3NCc3ccco3)cc2c1	-13.6%	2.2%	-22.7%	32.7%	-3.5%	4.65µM*
Cc1cc(NCCCn2ccnc2)n2nc(-c3ccc(Cl)cc3)cc2n1	/	-6.4%	228.9%	2.62µM*	-1.6%	20.0%
Cc1cccc(CC(=O)OCn2nnc3ccccc3c2=O)c1	-3.1%	-18.8%	10µM*	-1.3%	-13.2%	-3.3%
O=C(Nc1ccc(Cl)c(S(=O)(=O)N2CCOCC2)c1)c1ccc2c(c1)OCO2	/	/	-26.1%	/	-0.8%	/
CCCCN(CCCC)C1=C(C(=O)c2ccccc2)N(C)S(=O)(=O)c2ccccc21	0.2%	-3.2%	/	/	/	/
